The record followed here is PubChem BioAssay.

A short description of experiment [1]: compounds altering circadian rhythm period length – cell-based, LOPAC library, luminescence reporter (AID 2774).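 Also: values are relative to mean of DMSO wells on each plate.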 To be noted: circadian reporter cells, at 7 µM, actives lie on both sides.
The test system of experiment [2] is Hepatitis C virus NS3 helicase. As to the kind of experiment: blockers of NS3h binding to ssDNA – biochemical, fluorescence polarization, LOPAC1280 library, primary screen (AID 687035; in the data active = inhibition above about 37%). The conditions noted are these: Purified HCV NS3 helicase, Cy5-dT15 ssDNA binding fluorescence polarization; stronger effect = higher value; concentration not given here. (Polarisation of emitted light reports the rotation of a fluorescent probe.)

Experiment [3] in a line: compounds altering Cy5-DNA-NS3h complex signal – biochemical, LOPAC1280, artefact control for HCV NS3 helicase inhibitor project (AID 687037). The conditions noted are these: Cy5-DNA-NS3h complex fluorescence interference counterscreen. In general terms: The purpose of a counterscreen is to sort out artefacts and off-target activity.
Experiment [4] concerns Aerobactin synthetase IucA (Klebsiella pneumoniae, hypervirulent). As to the kind of experiment: biochemical IucA inhibition screen of LOPAC library by absorbance (AID 1346212).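 Also: 100% = no compound wells and 0% = no enzyme wells.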 To be noted: IucA enzyme assay, absorbance (OD) readout; stronger effect = lower value;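 tested at 8 µM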.
Experiment [5] can be described thus: viability loss with induced miR-34 in A549 – imaging, A549 dox-inducible miR-34, nuclei and caspase counts, primary screen (AID 1347080;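 active = compounds whose cell count with miR-34 switched on is under 0.7 times the count with it off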). The conditions noted are these: A549 miR-34 inducible, Hoechst nuclei count, 48 h.
Experiment [6] can be described thus: blockers of cellular phospholipid synthesis – cell-based, LOPAC library, screen 4, primary screen (AID 1347384). The conditions noted are these: animal cells, phospholipid biosynthesis inhibition screen; at 10 µM.
Experiment [7] can be described thus: galactose survival enhancers in mitochondrial complex I cybrids – cell-based, galactose medium, ATP luminescence, primary screen (AID 1645843;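 active = z-score of at least 1.8 in each of two replicates, scored against plate mean and spread of sample wells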;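 also: positive z means more ATP and so rescue of galactose-driven cybrid death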). The conditions noted are these: complex I mutant cybrid cells, 72 h, stronger effect = higher value.
Experiment [8] is described as follows: P. berghei load reduction in hepatocytes – cell-based, HepG2, luciferase luminescence, HepG2 viability, primary screen (AID 624349; in the data active = parasite load remaining mostly below about 12%, no sharp cut-off; inactive = mostly above about 10%;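 also: 100% = mean of DMSO negative control wells on the same plate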). The conditions noted are these: P. berghei liver stage in HepG2, luciferase luminescence, concentration not given here; parasite load remaining: stronger effect = lower value; viability: measured here: HepG2 viability without parasites.
A short description of experiment [9]: compounds altering viability of human ES cells (AID 493140).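 Also: cells exposed to compounds for four days before counting.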 The conditions noted are these: human embryonic stem cell survival screen; stronger effect = higher value.
The mark [10] stands for this setting: measured here: relative caspase fold change +Dox/-Dox.
[11] abbreviates: measured here: total cells with miR-34 induction, stronger effect = lower value.
Where [12] appears, read: measured here: total cells without miR-34 induction.

SMILES strings stand for the structures. “And” between values parts separate entries of the source, which are not always exact repeats. Identical values can stand only once. The source made the active and inactive calls. Unless noted, no rule for the calls is given here.

Turning to `NC(=O)CI`, in experiment [1], the period change is -0.03 h (inactive). In experiment [2], the inhibition is -1% (inactive). In addition, in experiment [3], the fluorescence ratio (interference) was 1.1 (inactive). Also, in experiment [4], the remaining activity was 124% (inactive). Also, the fold change in experiment [5] (stronger effect = lower value) was 1.11 (inactive); in experiment [5] (setting [10]), 1.73. Besides, the cell count in experiment [5] (setting [11]) came to 3640; in [5] (setting [12]), 3270. The molecule was classed as inactive in experiment [6]. In experiment [7], the z-score is -1 (inactive).
Take `CC(C)NC(C)Cc1ccc(I)cc1` (centres undefined): in experiment [1], the period change was 0.04 h (inactive). The inhibition in experiment [2] is -1% (inactive). Also, in experiment [3], the fluorescence ratio (interference) is 1 (inactive). Also, the remaining activity in experiment [4] is 108% (inactive). Also, the fold change in experiment [5] (stronger effect = lower value) is 1.08 (inactive); in experiment [5] (setting [10]) it was 0.905. The results for the cell count in experiment [5] (setting [11]) and in experiment [5] (setting [12]) were 10800 and 10000, respectively. Also, the outcome in experiment [6] was inactive. For the same molecule, the z-score in [7] was -0.22 (inactive).
For `CN(N=O)c1ccc(O)c(O)c1`, the period change in [1] was -0.025 h (inactive). In addition, the inhibition in [2] was 27% (inactive). Moreover, the fluorescence ratio (interference) in [3] was 0.9 (inactive). In addition, the remaining activity in experiment [4] is 85.2% (inactive). In addition, the fold change in experiment [5] (stronger effect = lower value) is 1.13 (inactive); in [5] (setting [10]), 0.905. Moreover, the results for the cell count in experiment [5] (setting [11]) and in [5] (setting [12]) were 9750 and 8640, respectively. In addition, the result in experiment [6] was inactive. Also, the z-score in experiment [7] is 0.2 (inactive).
For the molecule `CC12NC(Cc3ccccc31)c1ccccc12` (centres undefined), in experiment [1], the period change is 0.25 h (inactive). For the same molecule, in experiment [8], the parasite load remaining is 63.2% (inactive). Further, the viability in experiment [8] is 167%. For the same molecule, the inhibition in [2] is -3% (inactive). Further, the fluorescence ratio (interference) in experiment [3] is 0.9 (inactive). Besides, in experiment [4], the remaining activity is 120% (inactive). Further, the fold change in experiment [5] (stronger effect = lower value) is 1.01 (inactive) and 0.879 (inactive); in [5] (setting [10]), 1.28 and 2.22. Moreover, the cell count in experiment [5] (setting [11]) is 10300 and 11700; in experiment [5] (setting [12]), 10100 and 13300. Further, in experiment [6], the call was inactive. Also, the z-score in [7] is -0.15 (inactive).
Regarding `O=C(O)Cc1ccc(O)c(O)c1`, in [4], the remaining activity was 107% (inactive).
As for `CN1CC[C@@]2(C)c3cc(O)ccc3N(C)C12` (some centres undefined), the period change in experiment [1] is -0.055 h (inactive). For the same molecule, in experiment [9], the survival was 4.58 (inactive). In addition, in experiment [2], the inhibition was 1% (inactive). The fluorescence ratio (interference) in [3] was 1 (inactive). Besides, the remaining activity in experiment [4] was 92.9% (inactive). The results for the fold change in experiment [5] (stronger effect = lower value) and in experiment [5] (setting [10]) were 1.09 (inactive) and 1.19, respectively. In addition, the cell count was found to be 8970 in [5] (setting [11]) and 8270 in experiment [5] (setting [12]). Also, the molecule was called inactive in experiment [6]. For the same molecule, the z-score in [7] is -1.04 (inactive).
As for `NNC(=O)c1ccc(O)cc1`, the period change in experiment [1] was 0.115 h (inactive). In experiment [2], the inhibition was 1% (inactive). The fluorescence ratio (interference) in [3] was 1.1 (inactive). In addition, the remaining activity in experiment [4] is 109% (inactive). In addition, the fold change in experiment [5] (stronger effect = lower value) is 0.976 (inactive); in [5] (setting [10]), 1.57. For the same molecule, the figures for the cell count in experiment [5] (setting [11]) and in experiment [5] (setting [12]) were 9790 and 10000, respectively. Besides, the result in experiment [6] was inactive. The z-score in experiment [7] was 0.275 (inactive).
For `CCCC[N+]1(C)C2CC(OC(=O)[C@H](CO)c3ccccc3)CC1C1OC12` (some centres undefined), the period change in experiment [1] was -0.065 h (inactive). Besides, in experiment [2], the inhibition was -1% (inactive). Besides, the fluorescence ratio (interference) in [3] is 1 (inactive). For the same molecule, in experiment [4], the remaining activity was 117% (inactive). Moreover, the fold change in [5] (stronger effect = lower value) was 0.937 (inactive); in [5] (setting [10]) it was 1.39. The cell count in experiment [5] (setting [11]) was 9870; in [5] (setting [12]) it was 10500. Besides, in [6], the result was inactive. In [7], the z-score was 0.72 (inactive).
As to `CN(C(=O)Cc1ccc(Cl)c(Cl)c1)C(CN1CCCC1)c1cccc(OCC(=O)O)c1` (centres undefined), in experiment [1], the period change was -0.06 h (inactive). Further, the inhibition in [2] was -4% (inactive). Further, the fluorescence ratio (interference) in [3] was 1 (inactive). For the same molecule, in [4], the remaining activity is 103% (inactive). Also, the fold change in experiment [5] (stronger effect = lower value) was 1.05 (inactive); in experiment [5] (setting [10]), 1.11. Moreover, the cell count in experiment [5] (setting [11]) was 10700; in [5] (setting [12]), 10200. In addition, the molecule was called inactive in [6]. Besides, the z-score in experiment [7] is 0.31 (inactive).
On to `O=S1(=O)N(CCN2CC=C(c3c[nH]c4cc(F)ccc34)CC2)c2cccc3c2N1CCC3`, for which the period change in experiment [1] is 0.13 h (inactive). Moreover, in [2], the inhibition was 0% (inactive). Further, in experiment [3], the fluorescence ratio (interference) was 1 (inactive). Also, the remaining activity in [4] was 123% (inactive). The fold change is 1.01 (inactive) in [5] (stronger effect = lower value) and 0.783 in experiment [5] (setting [10]). Further, the cell count in [5] (setting [11]) turned out to be 5470; in [5] (setting [12]), 5400. In experiment [6], the molecule was called inactive. The z-score in [7] is -1.29 (inactive).
As to `CO[C@H]1CC=C2CCN3CCC4=C(CC(=O)OC4)[C@]23C1`, the period change in [1] is 0.065 h (inactive). Besides, the inhibition in [2] is -3% (inactive). The fluorescence ratio (interference) in experiment [3] was 1 (inactive). The remaining activity in experiment [4] is 103% (inactive). Also, the fold change is 0.939 (inactive) in experiment [5] (stronger effect = lower value, cell number ratio, induced over uninduced) and 1.26 in experiment [5] (setting [10]). Besides, the results for the cell count in experiment [5] (setting [11]) and in experiment [5] (setting [12]) were 9420 and 10000, respectively. Moreover, the call in experiment [6] was inactive. The z-score in experiment [7] was 0.375 (inactive).
On to `C[N+](C)(C)CC#CCOC(=O)Nc1cccc(Cl)c1`, for which the period change in experiment [1] is 0.045 h (inactive). The inhibition in experiment [2] was -2% (inactive). The fluorescence ratio (interference) in [3] was 1 (inactive). For the same molecule, the remaining activity in experiment [4] was 123% (inactive). The fold change in [5] (stronger effect = lower value) was 0.993 (inactive); in experiment [5] (setting [10]), 1.89. For the same molecule, the cell count in experiment [5] (setting [11]) was determined as 10400; in experiment [5] (setting [12]), 10500. Moreover, the molecule was called inactive in experiment [6]. Also, in [7], the z-score was -0.395 (inactive).
Consider `c1ccc2c(N3CCNCC3)cccc2c1`, for which the period change in experiment [1] was 0.19 h (inactive). The inhibition in experiment [2] was -1% (inactive). Moreover, the fluorescence ratio (interference) in [3] is 1 (inactive). For the same molecule, the remaining activity in experiment [4] is 77.2% (inactive). The fold change in experiment [5] (stronger effect = lower value) was 0.966 (inactive); in [5] (setting [10]), 1.06. The values for the cell count in experiment [5] (setting [11]) and in [5] (setting [12]) were 8750 and 9060, respectively. Moreover, the outcome in [6] was inactive. Moreover, the z-score in [7] was -0.255 (inactive).
As to `Oc1ccc2c3c1O[C@H]1c4oc5ccccc5c4C[C@@]4(O)C(C2)N(CC2CC2)CCC314` (some centres undefined), the period change in experiment [1] is 0.13 h (inactive). Besides, the inhibition in experiment [2] is -1% (inactive). Also, in experiment [3], the fluorescence ratio (interference) is 1 (inactive). For the same molecule, the remaining activity in experiment [4] was 97.5% (inactive). In addition, the results for the fold change in [5] (stronger effect = lower value) and in experiment [5] (setting [10]) were 1.1 (inactive) and 0.785, respectively. For the same molecule, the results for the cell count in experiment [5] (setting [11]) and in experiment [5] (setting [12]) were 10600 and 9610, respectively. Further, the outcome in experiment [6] was inactive. For the same molecule, the z-score in [7] was -0.595 (inactive).

A word on the inhibition: it is the change of the read-out against control, counted positive when it falls. As a reminder, the remaining activity is the signal under treatment as a percentage of the control signal. For orientation: viability means a read-out of living cells in per cent, often relative to untreated cells.
